Assay [1] addresses Nuclear receptor subfamily 1 group I member 3 (Homo sapiens) (UniProt Q14994). The experiment in a line: Primary qHTS for antagonist of constitutive androstane receptor (CAR) against the NCATS DSHEA and TCM libraries (AID 1794836). Note: potency is the fitted concentration of half-maximal effect. The method in brief: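 HepG2 cells stably carrying hCAR and a CYP2B6 luciferase reporter (2,500 cells/well) attached for 5 h, then received compounds with 48 uM CITCO for 24 h at 37C. ONE-Glo luminescence read antagonism; CellTiter-Fluor (405/540 nm) gave viability.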
(In general: qHTS replaces the single test concentration by a dilution series.)

Assay [2] is described as follows: KB-8-5-11 P-gp reporter qHTS against the NCATS DSHEA and TCM libraries (AID 1919977). Note: 0% is about no effect. A digest of the protocol:
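P-gp-overexpressing KB-8-5-11 cells were screened in colchicine-free medium at 500 cells/well, as a titration series. Cells were exposed for 72 h at 37C. Viability was read by CellTiter-Glo luminescence after 30 min at room temperature.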

A short description of assay [3]: Viability counterscreen for antagonist of constitutive androstane receptor (CAR) against the NCATS DSHEA and TCM libraries (AID 1794837).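 Note: compound exposure lasted 24 h before viability reading; 0% is about no effect.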 A digest of the protocol: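 HepG2-CYP2B6-hCAR cells, 2,500/well, were exposed 24 hr at 37C to substances together with 48 uM CITCO (final). Viability was read as CellTiter-Fluor fluorescence (Ex/Em 405/540 nm) after 1 hr.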
Background: A counterscreen serves to expose hits that act by an unwanted route or on another target.

Assay [4] is described as follows: Viability counterscreen for agonist of constitutive androstane receptor (CAR) against the NCATS DSHEA and TCM libraries (AID 1794838). Note: 0% is about no effect. The method in brief: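 HepG2-CYP2B6-hCAR cells (2,500/well) treated 24 h at 37C with compounds plus 0.75 uM PK11195; viability read by CellTiter-Fluor fluorescence, Ex/Em 405/540 nm.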
For assay [5], the target named is Nuclear receptor subfamily 1 group I member 3 (Homo sapiens) (UniProt Q14994). The experiment in a line: Primary qHTS for agonist of constitutive androstane receptor (CAR) against the NCATS DSHEA and TCM libraries (AID 1794839). Note: potency is the fitted concentration of half-maximal effect. As to conditions: Potency: CAR antagonist co-added at 0.75 µM unless noted. A digest of the protocol: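 HepG2-CYP2B6-hCAR cells, 2,500/well, attached 5 h, then dosed with 0.75 µM PK11195 (final) for 24 h at 37 °C. Luciferase luminescence read (ONE-Glo); CellTiter-Fluor viability (Ex/Em 405/540 nm) in same wells; CITCO positive control.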
Sequence of Nuclear receptor subfamily 1 group I member 3 (Homo sapiens) (Q14994 whole entry, looked up): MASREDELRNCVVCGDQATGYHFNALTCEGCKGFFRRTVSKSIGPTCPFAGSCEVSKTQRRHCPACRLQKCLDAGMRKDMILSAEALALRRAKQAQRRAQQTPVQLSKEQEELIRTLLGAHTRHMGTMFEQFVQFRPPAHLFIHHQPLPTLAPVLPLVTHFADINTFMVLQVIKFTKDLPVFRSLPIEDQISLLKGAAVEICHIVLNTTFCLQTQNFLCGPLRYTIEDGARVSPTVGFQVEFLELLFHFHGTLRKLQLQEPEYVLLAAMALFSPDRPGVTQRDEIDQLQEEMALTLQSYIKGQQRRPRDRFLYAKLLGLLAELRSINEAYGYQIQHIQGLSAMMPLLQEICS

Assay [6] in a line: HepG2 viability counterscreen (readout 2: ATP content) against the NCATS DSHEA and TCM libraries (AID 1794840). Note: 0% is about no effect. A digest of the protocol: (§1)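 HepG2 cells, 1,000/well, attached ~4 h, then exposed ~24 h at 37C to substances. Protease activity read by fluorescence of 25 uM GF-AFC (Ex/Em 380/510 nm) after 30 min; ATP then by CellTiter-Glo luminescence.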
Assay [7] can be described thus: HepG2 viability counterscreen (readout 1: protease activity) against the NCATS DSHEA and TCM libraries (AID 1794841).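 Note: cells exposed to compounds for about 24 h before the protease read; 0% is about no effect.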 A digest of the protocol: as §1
Assay [8] deals with Cytochrome P450 3A4 (Homo sapiens) (UniProt P08684). The experiment in a line: qHTS for inhibitors of CYP3A4 against the NCATS DSHEA and TCM libraries (AID 1919971). Note: potency is the fitted concentration of half-maximal effect. The method in brief:
(§2)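 Substances were tested against enzyme with a pro-luciferin substrate; minus-enzyme wells served as background. After NADPH-initiated oxidation (30-45 min, RT), light was generated with P450-Glo reagent.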

Assay [9] addresses Cytochrome P450 2D6 (Homo sapiens) (UniProt P10635). The experiment in a line: qHTS for inhibitors of CYP2D6 against the NCATS DSHEA and TCM libraries (AID 1919972). Note: potency is the fitted concentration of half-maximal effect. The method in brief:
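qHTS, concentration–response format with most substances from 19.5 nM. CYP2D6 + pro-luciferin substrate, 15 min with compound, then 1x NADPH regen, 30–45 min RT dark. Glo detection 30 min, luminescence. Quinidine control.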

Assay [10] deals with Cytochrome P450 2C9 (Homo sapiens) (UniProt P11712). The experiment in a line: qHTS for inhibitors of CYP2C9 against the NCATS DSHEA and TCM libraries (AID 1919973).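 Note: luminogenic pro-luciferin CYP2C9 substrate turned into luciferin with NADPH regeneration; series mostly up to about 34 µM; % is set by controls: 0 for no effect and ±100 for the full control effect.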 The method in brief: as §2
Sequence of Cytochrome P450 2C9 (Homo sapiens) (P11712 whole entry, looked up): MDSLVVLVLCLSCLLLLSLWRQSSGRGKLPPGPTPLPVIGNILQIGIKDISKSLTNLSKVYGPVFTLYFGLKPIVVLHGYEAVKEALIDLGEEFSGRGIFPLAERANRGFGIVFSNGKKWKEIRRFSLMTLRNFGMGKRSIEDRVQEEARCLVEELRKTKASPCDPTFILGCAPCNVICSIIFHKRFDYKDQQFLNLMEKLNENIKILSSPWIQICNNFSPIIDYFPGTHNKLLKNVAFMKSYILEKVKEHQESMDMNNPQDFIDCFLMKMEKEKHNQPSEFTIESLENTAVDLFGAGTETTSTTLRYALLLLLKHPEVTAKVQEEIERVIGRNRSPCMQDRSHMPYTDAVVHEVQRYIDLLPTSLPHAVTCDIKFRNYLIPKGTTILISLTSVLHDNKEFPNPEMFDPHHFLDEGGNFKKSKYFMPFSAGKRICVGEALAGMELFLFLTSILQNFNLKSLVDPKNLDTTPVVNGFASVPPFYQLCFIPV
Assay [11] in a line: KB-3-1 P-gp reporter qHTS against the NCATS DSHEA and TCM libraries (AID 1919975). Note: 0% is about no effect. The method in brief:
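Parental KB-3-1 cells, 500 cells/well, in DMEM with 10% FBS, exposed 72 h at 37 C to compounds in concentration-response. Viability read by CellTiter-Glo luminescence after 30 min at room temperature.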

For assay [12], the target named is Cytochrome P450 1A2 (Homo sapiens) (UniProt P05177). The experiment in a line: qHTS for inhibitors of CYPIA2 against the NCATS DSHEA and TCM libraries (AID 1919976). Note: potency is the fitted concentration of half-maximal effect. A digest of the protocol: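 Luminescence read-out: pro-luciferin converted to D-luciferin by CYP1A2, detected with P450-Glo reagent after 30 min RT. Enzyme plus substrate got compounds for 15 min RT; NADPH regeneration solution (final 1x) started a 30-45 min reaction, light-protected.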
Sequence of Cytochrome P450 1A2 (Homo sapiens) (P05177 whole entry, looked up): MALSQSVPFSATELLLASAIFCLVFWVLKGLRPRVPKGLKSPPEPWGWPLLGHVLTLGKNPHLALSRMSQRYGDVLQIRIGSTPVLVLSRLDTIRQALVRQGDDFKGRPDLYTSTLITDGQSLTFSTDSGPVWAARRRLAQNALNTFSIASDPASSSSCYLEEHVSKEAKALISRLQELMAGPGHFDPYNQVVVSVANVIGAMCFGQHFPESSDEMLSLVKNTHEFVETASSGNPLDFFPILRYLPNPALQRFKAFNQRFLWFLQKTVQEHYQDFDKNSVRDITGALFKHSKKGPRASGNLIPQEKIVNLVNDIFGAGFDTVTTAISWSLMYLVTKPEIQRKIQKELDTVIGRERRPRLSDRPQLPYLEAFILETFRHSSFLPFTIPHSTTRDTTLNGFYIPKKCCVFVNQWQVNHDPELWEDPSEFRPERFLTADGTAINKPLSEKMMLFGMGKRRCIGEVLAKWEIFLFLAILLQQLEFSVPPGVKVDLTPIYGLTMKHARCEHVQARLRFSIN

Assay [13] in a line: qHTS Counterscreen for compound interference against the NCATS DSHEA and TCM libraries (AID 1919978).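 Note: compounds preincubated with 1 µM D-luciferin or buffer before detection reagent; % of control where 0% means no effect.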 As to conditions: firefly luciferase detection reagent interference, luminescence. A digest of the protocol: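 Firefly luciferase detection reagent was added after compounds (19.5 nM–39.8 uM final) had been incubated 15 min at room temperature with 1 uM D-luciferin or with 100 mM phosphate buffer alone. Luminescence was read after 30 min at room temperature.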

The nature of assay [14]: Dual reporter qHTS for agonist of Pregnane X Receptor (hPXR) against the NCATS DSHEA and TCM libraries: Fluorescence readout (AID 1920058). Note: 0% is about no effect. A digest of the protocol: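 Fluorescence read-out for cell viability: CellTiter-Fluor, 1 h at 37 °C, Ex/Em 405/540 nm. This followed ~24 h treatment of hPXR-Luc HepG2 cells with substances in agonist mode.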
The target in assay [15] is Nuclear receptor subfamily 1 group I member 2 (Homo sapiens) (UniProt O75469). The experiment in a line: Dual reporter qHTS for antagonist of Pregnane X Receptor (hPXR) against the NCATS DSHEA and TCM libraries: Luminescence Readout (AID 1920060).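 Note: HepG2 cells carrying hPXR luciferase reporter stimulated with rifampicin at 2 µM; 0% is about no effect.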 A digest of the protocol: (§3)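 Antagonist mode: rifampicin 2 uM final co-added with compounds to hPXR-LucHepG2 cells for 24 h at 37C. Viability by CellTiter-Fluor, Ex/Em 405/540 nm, 1 h; reporter by ONE-Glo luminescence.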
Sequence of Nuclear receptor subfamily 1 group I member 2 (Homo sapiens) (O75469 whole entry, looked up): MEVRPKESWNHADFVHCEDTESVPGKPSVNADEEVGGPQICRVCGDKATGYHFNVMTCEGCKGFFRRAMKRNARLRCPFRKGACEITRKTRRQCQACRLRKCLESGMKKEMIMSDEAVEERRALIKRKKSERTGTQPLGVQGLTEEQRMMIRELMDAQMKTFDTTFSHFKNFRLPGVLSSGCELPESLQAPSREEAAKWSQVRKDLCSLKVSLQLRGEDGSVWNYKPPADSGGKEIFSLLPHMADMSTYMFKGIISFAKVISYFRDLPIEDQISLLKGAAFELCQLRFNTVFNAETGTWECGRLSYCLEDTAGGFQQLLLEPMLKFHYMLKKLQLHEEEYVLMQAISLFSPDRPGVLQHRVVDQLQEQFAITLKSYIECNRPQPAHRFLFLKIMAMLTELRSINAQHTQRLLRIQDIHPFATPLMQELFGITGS

Assay [16] can be described thus: Dual reporter qHTS for antagonist of Pregnane X Receptor (hPXR) against the NCATS DSHEA and TCM libraries: Fluorescence Readout (AID 1920061). Note: 0% is about no effect. A digest of the protocol: as §3
The target of assay [17] is Cytochrome P450 1A2 (Homo sapiens) (UniProt P05177). The experiment in a line: p450-cyp1a2 (AID 410; calls by dose curve; note: potency is the fitted concentration of half-maximal effect). A digest of the protocol: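 20nM CYP1A2, 100uM Luciferin-ME (=Km), 100mM KPO4; cpd 10 min RT; +NADPH regen, 60 min RT; stop/detect 20 min; luminescence. Normalized to furafylline 57 uM = full inhibition.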
The target in assay [18] is Glucocorticoid receptor (Homo sapiens) (UniProt P04150). The experiment in a line: GR-GFP Redistribution (AID 450;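 active = compounds whose dose series gives a full or clear partial fitted curve of increased nuclear translocation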; note: potency is the fitted concentration of half-maximal effect). As to conditions: U2OS GR-GFP nuclear translocation, laser cytometry, 2 h.
Sequence of Glucocorticoid receptor (Homo sapiens) (P04150 whole entry, looked up): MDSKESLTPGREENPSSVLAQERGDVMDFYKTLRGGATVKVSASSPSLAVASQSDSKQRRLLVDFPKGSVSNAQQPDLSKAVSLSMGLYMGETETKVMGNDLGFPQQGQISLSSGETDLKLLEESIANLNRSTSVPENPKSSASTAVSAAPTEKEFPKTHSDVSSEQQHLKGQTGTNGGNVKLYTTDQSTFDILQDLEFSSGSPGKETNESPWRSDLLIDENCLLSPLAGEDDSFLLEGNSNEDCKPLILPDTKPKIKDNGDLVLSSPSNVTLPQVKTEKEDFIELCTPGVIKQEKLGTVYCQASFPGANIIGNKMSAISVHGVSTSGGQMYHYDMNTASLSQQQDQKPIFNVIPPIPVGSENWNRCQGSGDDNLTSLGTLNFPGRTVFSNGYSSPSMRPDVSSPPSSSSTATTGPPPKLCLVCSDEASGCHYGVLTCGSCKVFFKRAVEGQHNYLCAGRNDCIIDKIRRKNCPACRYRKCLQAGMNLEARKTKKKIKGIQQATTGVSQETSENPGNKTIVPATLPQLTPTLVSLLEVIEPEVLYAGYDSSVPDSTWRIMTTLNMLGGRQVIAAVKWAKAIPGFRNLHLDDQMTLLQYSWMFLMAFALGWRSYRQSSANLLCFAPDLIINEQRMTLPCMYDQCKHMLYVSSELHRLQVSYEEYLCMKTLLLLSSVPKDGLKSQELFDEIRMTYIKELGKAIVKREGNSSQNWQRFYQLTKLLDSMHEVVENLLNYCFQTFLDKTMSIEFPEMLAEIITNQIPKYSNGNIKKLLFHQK
For assay [19], the target named is Cytochrome P450 3A4 (Homo sapiens) (UniProt P08684). The experiment in a line: qHTS Assay for Activators of Cytochrome P450 3A4 (AID 885). Note: nearly all actives have a fitted effect of over 65% in size. The method in brief:
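CYP3A4 activity: Luciferin-PPXE O-dealkylation, 25uM substrate, 200mM KPO4, RT throughout. Read-out is luciferase luminescence; higher values reflect activation.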

Assay [20] concerns the target Cytochrome P450 2D6 (Homo sapiens) (UniProt P10635). The experiment in a line: qHTS Assay for Inhibitors and Substrates of Cytochrome P450 2D6 (AID 891). Note: potency is the fitted concentration of half-maximal effect; nearly all actives have a fitted effect of over 60% in size. A digest of the protocol:
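Luminescent read-out of luciferin formed by 5 nM human CYP2D6 demethylating 30 uM Luciferin-ME EGE (Km level) over 60 min at room temperature after NADPH regeneration addition. Data normalized to full inhibition by 1.43 uM quinidine.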

Assay [21] addresses DNA dC->dU-editing enzyme APOBEC-3G (Homo sapiens) (UniProt Q9HC16). The experiment in a line: qHTS for inhibitors of Vif-A3G interactions: Validation (AID 588379). Note: 0% is about no effect. The method in brief:
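Yellow fluorescence (Ex 488, Em 500-530) of Vif-coexpressing HeLa A3G-eYFP cells, scanned by Acumen cytometer, reports blocked A3G degradation. Cells plated at 700/well overnight at 37 deg C before compound addition, then a further overnight compound incubation at 37 deg C.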

Assay [22] has as its target Cytochrome P450 2C19 (Homo sapiens) (UniProt P33261). The experiment in a line: qHTS for inhibitors of CYP2C19 against the NCATS DSHEA and TCM libraries (AID 1919974).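 Note: luminescence from luciferin released by CYP2C19 oxidation of a pro-luciferin substrate; potency is the fitted concentration of half-maximal effect.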 A digest of the protocol: as §2
The target of assay [23] is Nuclear receptor subfamily 1 group I member 2 (Homo sapiens) (UniProt O75469). The experiment in a line: Dual reporter qHTS for agonist of Pregnane X Receptor (hPXR) against the NCATS DSHEA and TCM libraries: Luminescence readout (AID 1920059). Note: 0% is about no effect. The method in brief:
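hPXR-LucHepG2 cells in phenol red-free DMEM with 5% charcoal-stripped FBS, 2000 cells/well, attached 5 h, then exposed 24 h at 37C to compounds; rifampicin as positive agonist control (2.8 nM–92 uM). Luciferase luminescence read.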

A number with no mark means an inactive call. Results filed as inconclusive are left out. The source made the active and inactive calls. Unless noted, calls come from the whole dose curve; as a rule, active = well fitted curve in the direction sought with a large enough effect; inconclusive = small, poorly fitted or top-dose-only effect, or another doubt; inactive = no such curve, though single readings can be large; an effect the other way counts as inactive or inconclusive. Some results are limits rather than exact numbers.

Sequence of Cytochrome P450 2D6 (Homo sapiens) (P10635 whole entry, looked up): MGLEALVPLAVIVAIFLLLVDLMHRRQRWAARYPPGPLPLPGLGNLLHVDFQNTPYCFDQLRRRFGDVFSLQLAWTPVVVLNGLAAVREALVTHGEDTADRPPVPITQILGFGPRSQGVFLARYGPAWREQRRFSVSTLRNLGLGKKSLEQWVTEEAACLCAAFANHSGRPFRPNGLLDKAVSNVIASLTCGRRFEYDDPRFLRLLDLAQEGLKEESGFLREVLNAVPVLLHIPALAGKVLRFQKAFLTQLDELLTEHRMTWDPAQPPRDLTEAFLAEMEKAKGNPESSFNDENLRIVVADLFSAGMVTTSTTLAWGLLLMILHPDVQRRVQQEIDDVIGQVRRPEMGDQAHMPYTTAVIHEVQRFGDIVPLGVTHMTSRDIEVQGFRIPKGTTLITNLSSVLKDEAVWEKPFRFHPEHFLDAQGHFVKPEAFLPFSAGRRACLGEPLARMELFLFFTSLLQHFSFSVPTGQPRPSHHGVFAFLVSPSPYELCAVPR
Sequence of Cytochrome P450 3A4 (Homo sapiens) (P08684 whole entry, looked up): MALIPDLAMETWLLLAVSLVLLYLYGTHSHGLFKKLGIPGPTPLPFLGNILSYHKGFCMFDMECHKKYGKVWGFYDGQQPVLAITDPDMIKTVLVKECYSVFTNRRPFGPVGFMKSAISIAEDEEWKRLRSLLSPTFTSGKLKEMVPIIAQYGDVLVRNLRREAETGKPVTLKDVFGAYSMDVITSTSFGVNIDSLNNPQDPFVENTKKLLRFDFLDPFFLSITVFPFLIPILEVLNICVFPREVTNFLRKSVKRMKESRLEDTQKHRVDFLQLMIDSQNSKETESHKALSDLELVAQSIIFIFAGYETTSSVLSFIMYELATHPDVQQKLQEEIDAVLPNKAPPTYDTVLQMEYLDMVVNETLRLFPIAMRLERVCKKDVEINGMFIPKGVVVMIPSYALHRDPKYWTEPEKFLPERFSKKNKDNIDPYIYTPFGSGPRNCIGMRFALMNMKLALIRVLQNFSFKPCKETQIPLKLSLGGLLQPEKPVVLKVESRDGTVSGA
Sequence of Cytochrome P450 2C19 (Homo sapiens) (P33261 whole entry, looked up): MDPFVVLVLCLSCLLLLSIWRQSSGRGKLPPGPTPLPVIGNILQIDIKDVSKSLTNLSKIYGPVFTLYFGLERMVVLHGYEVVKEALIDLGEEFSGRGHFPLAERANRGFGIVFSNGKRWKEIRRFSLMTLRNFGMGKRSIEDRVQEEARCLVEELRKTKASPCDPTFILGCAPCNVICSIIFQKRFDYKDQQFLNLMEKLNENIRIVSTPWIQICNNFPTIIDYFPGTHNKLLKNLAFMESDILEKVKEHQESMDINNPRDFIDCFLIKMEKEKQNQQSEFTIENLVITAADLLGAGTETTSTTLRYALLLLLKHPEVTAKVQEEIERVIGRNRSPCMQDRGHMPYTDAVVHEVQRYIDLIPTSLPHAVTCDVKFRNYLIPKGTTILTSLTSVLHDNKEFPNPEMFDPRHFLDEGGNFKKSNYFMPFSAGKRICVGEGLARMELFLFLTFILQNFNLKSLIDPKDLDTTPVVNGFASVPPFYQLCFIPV
Sequence of DNA dC->dU-editing enzyme APOBEC-3G (Homo sapiens) (Q9HC16 whole entry, looked up): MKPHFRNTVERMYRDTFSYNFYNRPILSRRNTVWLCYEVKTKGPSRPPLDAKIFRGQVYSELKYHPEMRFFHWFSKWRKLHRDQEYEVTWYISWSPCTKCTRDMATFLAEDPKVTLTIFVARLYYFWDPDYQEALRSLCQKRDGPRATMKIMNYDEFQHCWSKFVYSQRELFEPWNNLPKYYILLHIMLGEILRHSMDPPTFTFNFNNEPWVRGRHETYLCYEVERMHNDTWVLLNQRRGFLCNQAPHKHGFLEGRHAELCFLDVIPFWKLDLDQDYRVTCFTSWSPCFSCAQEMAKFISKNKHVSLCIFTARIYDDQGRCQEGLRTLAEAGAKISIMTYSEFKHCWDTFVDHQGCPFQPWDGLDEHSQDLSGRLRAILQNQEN

For `CC/C=C\C/C=C\C/C=C\CCCCCCCC(=O)O`, the Potency result in assay [1] and in assay [2] was “inactive” each time.
For `C=C[C@H]1CN2CC[C@@]3(C(=O)Nc4ccccc43)[C@@H]2C[C@@H]1/C(=C\OC)C(=O)OC`, the results for the Potency in assay [1] and in assay [8] were 3.98 µM (active) and 12.6 µM (active), respectively. In addition, the outcome in assay [3], in [4], in [6], in assay [7], in assay [11] and in assay [14] was inactive. Besides, the outcome in assay [15] and in assay [16] was inactive. For the same molecule, the Potency result in [5], in assay [9], in [10], in assay [12] and in assay [2] was “inactive” in each case. In addition, the max response in assay [13] was -1.45%.
For the molecule `COc1cc(/C=C/c2ccccc2)oc(=O)c1`, the Potency entry in assay [1] and in assay [2] was “inactive” throughout.
In the case of `C[C@@H]1OC(O[C@H]2[C@H](O)[C@@H](O)[C@H](OC[C@H]3O[C@@H](OC(=O)[C@]45CCC(C)(C)C[C@@H]4C4=CCC6[C@@]7(C)CC[C@H](OC8OC[C@H](O)[C@H](O)[C@H]8OC8O[C@@H](C)[C@H](O)[C@@H](O)[C@H]8O)[C@@](C)(CO)C7CC[C@@]6(C)[C@]4(C)CC5)[C@H](O)[C@@H](O)[C@@H]3O)O[C@@H]2CO)[C@H](O)[C@H](O)[C@H]1O` (stereo partly drawn), the Potency entry in [1] and in assay [2] was “inactive” throughout.
Take `O=C(/C=C/c1ccc(O)c(O)c1)O[C@@H]1CC(O)(C(=O)O)C[C@@H](OC(=O)/C=C/c2ccc(O)c(O)c2)C1O` (stereo partly drawn): the Potency result in [1] and in assay [2] was “inactive” throughout.
With `COC(=O)C1=CO[C@@H](C)[C@H]2CN3CCc4c([nH]c5ccccc45)[C@@H]3C[C@H]12`, the Potency result in assay [1] and in assay [2] was “inactive” throughout.
`C=C1CC/C=C(/C)CC[C@@H]2[C@@H]1CC2(C)C`: the Potency result in assay [1] and in assay [2] was “inactive” in each case.
For the molecule `COc1cc2c(cc1O)C[C@H]1c3c(cc(OC)c(O)c3-2)CCN1C`, the Potency in assay [17] was 10 µM (active); in [18], more than 46 µM; in assay [20] it was 6.31 µM (active); in assay [5], 12.6 µM (active); in assay [9] it was 5.01 µM (active); in [22], 3.98 µM (active). Also, the Potency in assay [12] is 10 µM (active). The Potency result in [19], in assay [1], in assay [2] and in assay [23] was “inactive” in each case. Moreover, the molecule was classed as inactive in assay [21], in [3], in assay [4], in assay [6], in [7] and in assay [11]. Also, the molecule was classed as inactive in [14] and in assay [15]. Also, in assay [13], the max response is -3.09%.
